# Screens: PubChem BioAssay, several laboratories
# SKN-1 block: inhibitors of C. elegans SKN-1. inhibition, % at 21.8 µM. 360,000 tested, 0.49% active. AID 624304. C. elegans VP596 Pgst-4::GFP/RFP ratio, acrylamide-induced, 24 h;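 active means interference check ratio from 0.5 to 1.5 plus GFP to RFP signal ratio inhibition reaching or exceeding a fixed threshold, cut at about 30% in these data, passing the limit was not always enough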
# NR1D1 modulator: Rev-erb alpha (human) modulation; Rev-erbα–FITC-DNA binding, fluorescence polarization, 90 min; activity, % at 10 µM; 370,000 tested, 0.79% active; AID 1259318;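 active means activity above about 14%, limit read from the data; passing the limit was not always enough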;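 further: 0% = DMSO wells with 35 nM protein and 100% = DMSO wells with 750 nM protein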
# Target sequence (P20393 whole entry, looked up): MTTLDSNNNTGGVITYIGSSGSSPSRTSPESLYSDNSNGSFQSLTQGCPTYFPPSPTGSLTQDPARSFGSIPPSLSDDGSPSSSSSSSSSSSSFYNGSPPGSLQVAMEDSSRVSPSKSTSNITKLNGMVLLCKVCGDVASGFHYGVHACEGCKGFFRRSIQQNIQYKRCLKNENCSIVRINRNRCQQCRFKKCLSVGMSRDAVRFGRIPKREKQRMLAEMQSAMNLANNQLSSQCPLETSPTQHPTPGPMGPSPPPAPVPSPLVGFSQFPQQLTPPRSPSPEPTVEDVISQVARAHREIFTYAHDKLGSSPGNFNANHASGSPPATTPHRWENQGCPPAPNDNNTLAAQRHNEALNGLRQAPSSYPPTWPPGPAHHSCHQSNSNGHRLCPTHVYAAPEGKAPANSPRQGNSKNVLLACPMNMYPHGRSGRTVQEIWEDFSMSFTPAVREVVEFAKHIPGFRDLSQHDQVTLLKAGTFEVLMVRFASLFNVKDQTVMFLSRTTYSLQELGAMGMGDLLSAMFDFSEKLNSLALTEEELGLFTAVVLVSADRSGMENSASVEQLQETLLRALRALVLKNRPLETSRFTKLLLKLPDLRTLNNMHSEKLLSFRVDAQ
# PG9 Ab binder: binds the HIV-1 gp120 antibody PG9; inhibition, % at 6.7 µM; AID 624416; TR-FRET gp120-PG9 antibody binding; 360,000 tested, 0.43% active; in the data active means inhibition above about 8.5%
# EP2 modulator: EP2 receptor (human) modulation. P43116. EP2-expressing cells, cAMP HTRF FRET, PGE2 co-stimulation. induction, % at 25 µM. 260,000 tested, 0.83% active. AID 940;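 active means compounds whose cAMP rise, as percent of the full-agonist control response, exceeds 60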;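 further: rat C6 glioma line stably carrying human EP2 under a CMV promoter; the protocol text gives 20 µM as final concentration; 100% = response of wells given 1 µM PGE2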
# PGE2 EP2 inh: EP2 receptor (human) inhibition; C6 glioma cells expressing human EP2, cAMP TR-FRET; cells stimulated with saturating PGE2; AID 1422; 260,000 tested, 0.52% active; inhibition, % at 25 µM;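 active means percent inhibition above 40 after rounding to a whole number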;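 further: rat C6 glioma host cells with rolipram phosphodiesterase inhibitor present; the protocol text gives 20 µM as final concentration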
# RAM inhibit: blocks the yeast RAM network | S. cerevisiae dse1pr::URA3 reporter, 5-FOA growth OD615, 2 d; analog-sensitive cbk1-as2 kinase mutant strain | inhibition, % at 50 µM | 190,000 tested, 1.8% active;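 active means inhibition above a set limit, 3 SD over mean compound inhibition, cut at about 8.4% in these data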;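 further: 0% = DMSO-only wells with no growth and 100% = 10 µM 1-NA-PP1 full growth; inhibition rescues growth on 5-FOA so higher OD means more RAM inhibition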
# Rev-erbA confirm: Rev-erb alpha (human) modulation, hit confirmation; Rev-erb alpha FITC-DNA binding, fluorescence polarization, 90 min; activation, % at 25 µM; 3,000 tested, 61% active; shares compounds with NR1D1 modulator;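 active means activation at or above a set limit, or at least 3 SD above the negative control mean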;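 further: 0% = 35 nM protein with DMSO and 100% = 750 nM protein high control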
# RORg counter: RORgamma DNA-binding activity, dose-response counter-screen. purified RORgamma protein-FITC-DNA binding, fluorescence polarization. 910 tested, 8% active. AID 1259320. IC50, µM. shares compounds with NR1D1 modulator;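 active means Compounds whose fitted half-maximal concentration for disrupting protein-DNA binding is below 10 micromolar; the record names Rev-erb in its text, so the target is in doubt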
# The depositor's hits bear a star; · = no result shown. This is a sample that favours compounds with a hit; in the whole collection about 2.9% have one here.
SMILES,SKN-1 block,NR1D1 modulator,PG9 Ab binder,EP2 modulator,PGE2 EP2 inh,RAM inhibit,Rev-erbA confirm,others
CN(c1ccccc1)c1nc(-n2ccnc2)nc(-n2ccnc2)n1,-9.3,6.5,-0.2,25.6,·,0.1,·,
COc1ccc2c(C)cc(SCC(=O)Nc3ccc(Cl)cn3)nc2c1,13.9,55.2*,-2.3,30.8,14.1,4.9,16.1,
COc1ccccc1C1(NC(=O)c2ccc3c(c2)CCN3S(C)(=O)=O)CCCC1,·,·,·,-48.4,7.4,·,·,
Cc1cccc(NC(=O)c2ccc3c(Cl)c4c(nc3c2)CCCC4)n1,6.0,23.8*,2.9,19.0,30.5,0.5,10.8,
Cc1cc2nc(-c3cccc(Cl)c3)c(CC(C)(C)C)n2c(C)c1Br,5.6,15.0*,1.0,·,·,·,8.9,
CCOc1cc(N(CC)CC)ccc1/C=C(/C#N)c1nc2ccccc2[nH]1,17.6,72.5*,-2.4,9.0,·,-0.3,58.4*,RORg counter=>40
CC(C(=O)N1CCc2ccccc21)N1CCN(S(=O)(=O)c2ccc(C(F)(F)F)cc2)CC1 (stereo not drawn),3.6,16.6*,0.0,·,·,·,-2.7,
COC(=O)c1ccc(C(=O)OC)c(NC2=NS(=O)(=O)c3ccccc32)c1,4.5,21.4*,2.3,2.8,9.4,4.6,-4.7,
Cc1ccc(C(=O)CSc2nnnn2-c2ccc3c(c2)OCCO3)cc1C,·,·,·,-93.7,6.7,·,·,
O=C(O)c1ccc(CSc2nnc(-c3ccccc3Br)o2)cc1,4.7,2.3,-0.6,·,·,·,·,
CC(Sc1nc2ccccc2c(=O)n1C)C(=O)Nc1ccc2c(c1)OCCO2 (stereo not drawn),-11.7,27.1*,2.0,·,·,·,11.7*,
Cc1ccc(-c2nc(SCC(=O)Nc3cc(C)on3)c3c(=O)n(C)c(=O)n(C)c3n2)cc1,1.5,24.1*,0.8,·,·,·,17.5*,
CN(C)C=Nc1ncc2c3ccccc3n(Cc3ccccc3)c2c1C#N,-11.5,34.4*,-3.0,42.9,5.7,4.4,29.9*,
CCn1c(SCC(=O)Nc2c(C)cccc2C)nc2sc(C)c(C)c2c1=O,·,·,·,-13.5,9.2,·,·,
COc1ccc(Cn2nnnc2C(c2cc3ccc(C)cc3[nH]c2=O)N2CCOCC2)cc1 (stereo not drawn),·,·,·,0.3,9.5,·,·,
CN(C)CCCO[C@@H]1[C@H]2OC(C)(C)O[C@H]2O[C@@H]1C(O)CO (stereo partly drawn),·,-5.0,·,15.2,6.3,·,·,
Clc1ccc(CSc2nnc(COc3ccc(Br)cc3)o2)cc1,·,·,·,-33.1,10.3,·,·,
CCOC(=O)c1c(NC(=O)CSc2nc3ccccc3c(=O)n2-c2ccc(F)cc2)sc(C(C)=O)c1C,0.7,114.0*,0.3,19.8,31.3,3.8,29.7*,
O=C(c1ccc(Cl)cc1)c1cnc(Nc2ccccc2Cl)s1,31.6,34.9*,6.4,-1.5,13.5,5.7,12.0,
CCCC(C)C(=O)Nc1ccccc1C(=O)OCC (stereo not drawn),-6.7,1.1,0.5,19.4,12.2,-1.1,·,
Cn1c(=O)c2c(SCC(=O)Nc3ccccc3F)nc(-c3ccccc3F)nc2n(C)c1=O,-16.1,26.0*,-0.8,·,·,·,2.8,
CC1C(N2CCOCC2)[N+]([O-])=C2CCc3c(no[n+]3[O-])C21O (stereo not drawn),·,·,·,-11.0,13.4,·,·,
COc1ccc(C(=O)Nc2ccc(-c3nc4ccc(C)cc4o3)cc2)cc1OC,·,·,·,-9.9,13.7,·,·,
Cn1nc(C(F)(F)F)c(/C=N/OCc2c(Cl)cccc2Cl)c1Cl,-6.7,3.8,0.9,14.8,5.7,0.2,·,
Fc1ccc(Cn2nnnc2CN2CCn3cc(C(F)(F)F)nc3C2)cc1,·,·,·,9.6,·,·,·,
CCc1ccc2[nH]c(=O)c(C(c3nnnn3Cc3ccco3)N3CCCCC3)cc2c1 (stereo not drawn),·,·,·,27.5,9.0,·,·,
C/C(N)=C(/C#N)C(=O)CSc1cc(C)c2cc(C)cc(C)c2n1,18.2,50.2*,2.0,1.4,17.9,8.3,27.5*,
Nc1c(-c2cccs2)cnc2c(-c3ccc(F)cc3)cnn12,-6.7,35.2*,-1.9,·,·,·,6.4,
CCn1c(SCC(=O)Nc2cc(C)on2)nc2sc(C)c(C)c2c1=O,·,26.9*,6.8,·,·,·,34.8*,RORg counter=>40
CCC(=O)N1CCC[C@H]1Cn1nc(-c2ccc(F)cc2)ccc1=O,·,·,·,-49.6,·,·,·,
